Screening results deposited in PubChem by National Center for Advancing Translational Sciences (NCATS).
LASV entry inh = qHTS for Inhibitors of binding or entry into cells for Lassa Virus | Lassa virus pseudotype entry inhibition, cell reporter | Potency, µM (titrated, usually from 37.9 µM), inactives show at the highest dose activity change, negative = inhibition, hits mostly inhibitors | hit rate 1.2% among 300,000 | AID 540256, 2011; calls by dose curve; tested in HEK293 cells; note: potency is the fitted concentration of half-maximal effect; % is set by controls: 0 for no effect and ±100 for the full control effect; nearly all actives have a fitted effect of over 50% in size
Shiga toxin inh = A qHTS for Small Molecule Inhibitors of Shiga Toxin. Vero cells, Shiga toxin protein synthesis inhibition reporter. inhibition, % at 38.7 µM. hit rate 9.2% among 290,000; in the data active = inhibition mostly above about 28%, no sharp cut-off; inactive = mostly below about 43%; note: 0% is about no effect
CHX counter = Cycloheximide Counterscreen for Small Molecule Inhibitors of Shiga Toxin. hit rate 12% among 300,000. AID 2314, 2010. cell reporter, cycloheximide protein synthesis inhibition counterscreen. max response, %; in the data active = max response mostly above about 13%, no sharp cut-off; inactive = mostly below about 14%; note: read at 38.3 µM for the half of the compounds with a filed dose; 0% is about no effect
Marburg entry inh = qHTS for inhibitors of binding or entry into cells for Marburg Virus. hit rate 1.8% among 300,000. Marburg virus pseudotyped entry inhibition, cell reporter. Potency, µM (series often up to 37.8 µM), for inactives: at the highest dose activity change, negative = inhibition, most hits filed as inhibitors. AID 540276, 2011; calls by dose curve; tested in HEK293 cells; note: potency is the fitted concentration of half-maximal effect; % is set by controls: 0 for no effect and ±100 for the full control effect
Numbers without * were called inactive; i = inactive; ? = inconclusive; . = no result given; + = active, no number; [ ] = remark or other dose. The list is not random: actives were taken first. Their share in the collection is about 12%.

SMILES	LASV entry inh	Shiga toxin inh	CHX counter	Marburg entry inh
Cc1cc(C)c(NC(=O)Cn2nc3c(cc2=O)CCCC3)c(C)c1	-5%[46.1 µM]	.	.	.
O=S(=O)(N/N=C1\CC(c2ccccc2)Oc2ccccc21)c1ccccc1 (centres undefined)	3%	35	18	-8%[46.1 µM]
COc1cc(C(=O)Nc2nc3ccc(S(C)(=O)=O)cc3s2)cc(OC)c1C	?	4	7	6%
COc1ccc(CN(C(=O)Cn2nnc(-c3ccc(C)o3)n2)C(C(=O)NCC2CCCO2)c2ccco2)cc1 (centres undefined)	-3%	0	17*	?
COc1cc(/C=C2\SC(=S)N(Nc3ccccc3)C2=O)ccc1O	?	62*	51*	?
CCOc1ccc(NC(=O)Cn2c(=O)oc3cc(S(=O)(=O)NC4CCCC4)ccc32)cc1	.	.	.	-3%[46.1 µM]
COC(=O)CC=C[C@@H](C)[C@@H](Cc1ccccc1Br)OC	0%[14.3 µM]	.	.	-4%[14.2 µM]
Cc1sc2ncn(CC(=O)N3CCN(c4ccccc4)CC3)c(=O)c2c1S(=O)(=O)N1CCN(c2ncccn2)CC1	-3%[46.1 µM]	.	.	14%[46.1 µM]
O=C(N/N=C/c1cn(-c2ccccc2)nc1-c1cccs1)c1ccccc1F	?	83*	20*	?
COc1ccc(/C=C/C(=O)Nc2cccc(F)c2)cc1	-8%[46.1 µM]	.	.	.
Cc1cc(C)c(/C=C/c2onc(C)c2S(=O)(=O)N2CCC(C(=O)Nc3ccc(Cl)c(C(F)(F)F)c3)CC2)c(C)c1	25%[46.1 µM]	.	.	.
O=C(NCCSCc1c(F)cccc1Cl)c1ccco1	2%	119	29*	12%[46.1 µM]
Cc1cc(C)nc(SCC(=O)N/N=C/c2ccc3c(c2)OCO3)n1	0%	60*	39*	0%
COc1ccccc1/C=C\C=N\NC(=O)c1ccco1	0%	153*	39*	0%[46.1 µM]
COc1ccc(CCN(C)C2CCCN(C(=O)Cn3cnnn3)C2)cc1OC (centres undefined)	6%	16	12*	18%
CCc1nnc(N2C(=N)SCC2=O)s1	1%[46.1 µM]	-15	-1	2%[46.1 µM]
Cc1cccc(N(Cc2ccccc2)C(=O)c2ccc(S(C)(=O)=O)cc2)c1	2%	8	5	-2%
CN1CCN(C2OC(=O)c3ccccc32)CC1 (centres undefined)	8%	-9	-1	0%
Cc1nnc(NC(=O)c2cccc(Br)c2)s1	5%	-9	1	32%
COc1cc(C(C)=O)ccc1OCC(=O)N(CCC1=CCCCC1)c1c(N)n(Cc2ccccc2)c(=O)[nH]c1=O	-15%	.	.	29%
CCS(=O)(=O)c1ccc(O)c(NC(=O)Nc2cccc3ccccc23)c1	11%[46.1 µM]	-5	-1	0%[46.1 µM]
CCCCNc1ncnc2c1nnn2C	-6%[46.1 µM]	.	.	.
O=C(OCc1cnc(Cl)s1)c1cccc(Cl)c1Cl	12%	-4	14*	?
COC(=O)c1ccccc1NC(=O)Cn1nc(C(F)(F)F)c2c1CCCC2	14%[46.1 µM]	.	.	?
O=C(O)C1CCN(C(=O)COc2ccc(Br)cc2)CC1	20%[46.1 µM]	15	0	-1%[46.1 µM]
SMILES	LASV entry inh	Shiga toxin inh	CHX counter	Marburg entry inh
COc1cc(/C=c2\s/c(=C\C(=O)C(C)(C)C)[nH]c2=O)cc(OC)c1OC	?	13	-2	?
N/C(=N\OC(=O)COc1cc(Cl)c(Cl)cc1Cl)c1ccccn1	?	91*	39*	?
Cc1ccc(-c2nc(-c3ccc(Cl)cc3)sc2CC(=O)O)c(C)c1	.	7	28*	.
Cc1ccccc1C1CC(=O)Oc2cc(C)c(Cl)c(C)c21 (centres undefined)	.	i	-1	.
CCC(C)[C@H](N)c1nnc(SCc2ccc(Cl)c(Cl)c2)o1 (some centres undefined)	11%[46.1 µM]	.	.	11%[46.1 µM]
CC(C)(C)c1ccc(S(=O)(=O)N2CCN(CC(=O)NC(=O)NC3CCCCC3)CC2)cc1	-28%	.	.	?
COc1ccc(NC(=O)CCNC(=O)c2ccccc2Cl)cc1OC	.	-6	5	.
COc1ccc(-c2nc(N/N=C(\C)c3ccc(O)cc3)c3ccccc3n2)cc1	.	72*	29*	.
O=C(CSc1n[nH]c(=O)[nH]c1=O)Nc1cccc(S(=O)(=O)N2CCOCC2)c1	.	3	-3	.
CCOc1ccc(C(=O)OCC(=O)N2CCCC2)cc1	?	59*	27*	?
COc1ccc(CC(=O)Nc2cccc(SC)c2)cc1	-8%	19	17*	-1%
Cc1ccc(NC(=O)Nc2cc(C)on2)cc1	27%	75*	47*	29%[46.1 µM]
CSc1nn(-c2ccc(C(=O)OCC(=O)NC(=O)NC(C)C)cc2)c(=S)s1	-5%	32	27*	3%
O=C(CC(=O)c1ccccc1)Nc1ccc(Cl)cc1	-29%[46.1 µM]	80*	36*	?
CSc1ccc(Cl)c(C(=O)Nc2ccc(N3CCOCC3)cc2)c1	0%[46.1 µM]	18	5	?
O=C/C(=C\Nc1ccccn1)c1nc2ccccc2o1	-14%	+	27*	4%
c1ccc(Nc2nc(-c3ccccc3)ns2)cc1	?	82*	52*	10µM*
CCOC(=O)CNC(=S)N(Cc1ccco1)Cc1ccccc1Cl	-20%[46.1 µM]	-12	-2	-22%[46.1 µM]
Cc1ccc(C2=Nc3ccccc3SC(c3cccc([N+](=O)[O-])c3)C2)cc1 (centres undefined)	.	70*	35*	.
C#CCNC(=O)C1=C[C@H](c2ccc3c(c2)OCO3)C[C@H](OCc2ccc(CO)cc2)O1	.	20	18*	.
CCNc1nc(Cl)nc(NC2CCCCC2)n1	24%	.	21*	-13%
Cn1cc(SCC(=O)N2CCOCC2)c2ccccc21	.	93*	22*	.
O=C(CSc1ncn[nH]1)Nc1nnc(-c2ccccc2)s1	.	91*	67*	.
CSCC[C@H](NC(=O)c1ccc(Cl)c([N+](=O)[O-])c1)c1nc2ccccc2[nH]1	-29%	-4	-2	10µM*
Cc1cc(C)n2nc(S(=O)(=O)NC3CCCCC3)nc2n1	.	14	-2	.
SMILES	LASV entry inh	Shiga toxin inh	CHX counter	Marburg entry inh
O=C(NC1CC(=O)N(c2cccc(F)c2)C1)C1CCCC1 (centres undefined)	3%[46.1 µM]	.	.	.
Oc1ccc2c3c1O[C@H]1c4[nH]c5ccccc5c4C[C@@]4(O)C(C2)N(CC2CC2)CCC314 (some centres undefined)	18µM*	.	.	16µM*
O=C(c1ccc(=O)[nH]c1)N1CCCc2ccccc21	.	-8	-2	.
CCC(C)Nc1sc(S(=O)(=O)CC)nc1S(=O)(=O)c1ccc(C)cc1 (centres undefined)	15%[46.1 µM]	.	.	12%[46.1 µM]
O=C(Nc1ccc2oc(-c3cccnc3)nc2c1)c1ccc(Br)cc1	0%[46.1 µM]	.	.	0%[46.1 µM]
CN(C)c1ccc(NC(=O)c2ccc3nc[nH]c3c2)cc1	.	138*	51*	.
C/C(=N\NC(=O)c1cc(C)[nH]n1)c1cccs1	?	59*	12	-3%[14.2 µM]
CCNC(=S)NN(c1ccccc1)c1ccccc1	-2%	9	6	18%
COc1ccc2oc(C(=O)NNC(=O)c3ccc(F)cc3)c(C)c2c1	10%	.	.	4%
Cc1ccc(/C=N/NC(=O)c2cccs2)s1	.	85*	52*	.
N/C(Cc1nc(-c2ccc(F)cc2)cs1)=N\O	10%[46.1 µM]	43*	22*	?
O=c1c2ccccc2nc(COc2ccccc2)n1/N=C/c1ccc(O)c(O)c1	.	19	25*	2%
CO[C@H](C1CCCCC1)[C@H](C)/C=C/CC(=O)OCCCc1ccccc1	.	.	.	5%[14.2 µM]
CCN(CC)c1nc2c(c(=O)[nH]c(=O)n2C)n1CCOc1ccccc1	-6%	.	-3	-2%
CCOc1ccc(/C=N/Nc2nc(=O)[nH]nc2C)cc1OC	.	34*	32*	.
CC(=O)c1ccc(OC(=O)N(C)c2ccccc2)cc1	11%[46.1 µM]	66*	36*	3%[46.1 µM]
